Experimental data reported in patent publication US20070207532, “Mutants Of O6-Alkylguanine-Dna Alkyltransferase” (published 2007).

Target: AGT mutant of Example 4 (GST fusion) (Homo sapiens, UniProt P16455 SEQ:1-207, Gly131Lys, Gly132Thr, Met134Leu, Arg135Ser, Asn157Gly, Ser159Glu)
Assay: competition; reactivity with BG-modified oligonucleotide
Conditions: tags: N-terminal GST (pGEX-2T); ssDNA; O6-benzylguanine at position 14
Experimental: Reactivity against DNA-based substrates measured with a BG-Cy3 assay: BG-Cy3 is prepared by reacting the previously described O⁶-(4-aminomethyl-benzyl)guanine (Keppler et al., NatureBiotechnol. 21:86-89, 2003) with the commercially available N-hydroxysuccinimide ester of Cy3, (Cy3-NHS, Amersham). The coupling reaction is performed at ambient temperature in N,N-dimethylformamide in the presence of 1 eq. of triethylamine. The BG-Cy3 conjugate is purified by reversed-phase HPLC on a C18-column by using linear gradients from 0.1% trifluoroacetic acid to acetonitrile. After solvent evaporation BG-Cy3 is dissolved in dimethyl sulfoxide and stored at −20° C. For measuring the reactivity with DNA-based substrates, a reaction mixture containing different concentrations (0 to 5 µM) of oligonucleotide SEQ ID NO:2 (modified in position 14), GST-AGT fusion protein at 0.2 µM and BG-Cy3 at […] in reaction buffer (50 mM HEPES, pH 7.2, 1 mM DTT, […] BSA) is incubated in microtiterplates. Fluorescence of the Cy3 derivative (excitation 519 nm, emission at 572 nm) is measured on a Spectramax Gemini plate reader (Molecular Devices).

Chain of AGT mutant of Example 4 (GST fusion) (P16455 whole entry G131K/G132T/M134L/R135S/N157G/S159E, the tested form may be a part): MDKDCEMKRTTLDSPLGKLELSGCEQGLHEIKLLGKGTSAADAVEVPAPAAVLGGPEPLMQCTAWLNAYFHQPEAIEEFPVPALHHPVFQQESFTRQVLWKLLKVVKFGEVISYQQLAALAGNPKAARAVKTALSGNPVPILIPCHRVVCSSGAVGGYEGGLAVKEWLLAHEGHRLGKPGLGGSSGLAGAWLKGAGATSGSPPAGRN

Row | Sequence | binding signal
1 | GTGGTGGGCAGCTGAGGCGTGG | ≥ 1000 fold reduced vs PGEG-hAGT
